Source: article PMC11062922 (Nature Chemical Biology, 2023)
Like-named read-outs stand apart in the source and are kept apart here.

Assays:
Design in all cases: species or system human, MV4-11 + K-562 + COLO205 + SK-N-BE2 + OVCAR-8
CDC42BPA = conditions: read-out: apparent Kd, n = 1
CDC42BPB = conditions: read-out: apparent Kd, compound concentrations: 100 nM and 1000 nM (sheet 'Samples'), n = 1
CDC42BPG = conditions: read-out: apparent Kd, compound concentrations: 100 nM and 1000 nM (sheet 'Samples'), n = 1
PKN1 = conditions: read-out: apparent Kd, compound concentrations: 100 nM and 1000 nM (sheet 'Samples'), n = 1
PRKACA = conditions: read-out: apparent Kd, n = 1
PRKACB = conditions: read-out: apparent Kd, n = 1
PRKG1 = conditions: read-out: apparent Kd, compound concentrations: 100 nM and 1000 nM (sheet 'Samples'), n = 1
PRKX = conditions: read-out: apparent Kd, compound concentrations: 100 nM and 1000 nM (sheet 'Samples'), n = 1
ROCK1 = conditions: read-out: apparent Kd, n = 1
ROCK2 = conditions: read-out: apparent Kd, compound concentrations: 100 nM and 1000 nM (sheet 'Samples'), n = 1
LATS1 = conditions: read-out: apparent Kd, n = 1
PKN2 = conditions: read-out: apparent Kd, n = 1
PRKCA = conditions: read-out: apparent Kd; compound concentrations: 100 nM and 1000 nM (sheet 'Samples'), CATDS: 4.1587552070859297E-2; n = 1
PRKCD = conditions: read-out: apparent Kd; compound concentrations: 100 nM and 1000 nM (sheet 'Samples'), CATDS: 4.48878810193531E-2; n = 1
TP53RK = conditions: read-out: apparent Kd; compound concentrations: 100 nM and 1000 nM (sheet 'Samples'), CATDS: 4.1650793572711099E-2; n = 1
CDKL5 = conditions: read-out: apparent Kd; compound concentrations:100 nM and 1000 nM (sheet 'Samples'); n = 1
GRK6 = conditions: read-out: apparent Kd; compound concentrations:100 nM and 1000 nM (sheet 'Samples'); n = 1
PKN3 = conditions: read-out: apparent Kd; compound concentrations:100 nM and 1000 nM (sheet 'Samples'); n = 1
PRKAA1 = conditions: read-out: apparent Kd; compound concentrations:100 nM and 1000 nM (sheet 'Samples'); n = 1
PRKAG1 = conditions: read-out: apparent Kd; compound concentrations:100 nM and 1000 nM (sheet 'Samples'); n = 1
PRKAG2 = conditions: read-out: apparent Kd; compound concentrations:100 nM and 1000 nM (sheet 'Samples'); n = 1
PRKX;PRKY = conditions: read-out: apparent Kd; compound concentrations:100 nM and 1000 nM (sheet 'Samples'); n = 1
RPS6KA5 = conditions: read-out: apparent Kd; compound concentrations:100 nM and 1000 nM (sheet 'Samples'); n = 1
[1] = compound concentrations:100 nM and 1000 nM (sheet 'Samples')

Question: With NCCCC(NC(=O)c1cc(Br)c(-c2ccnc3[nH]ccc23)s1)c1ccccc1.NCCCC(NC(=O)c1cc(Br)c(-c2ccnc3[nH]ccc23)s1)c1ccccc1.O=C(O)C(F)(F)F.O=C(O)C(F)(F)F (stereo not drawn) [GSK1287544A] as the molecule, how does the potency estimated from few doses (CDC42BPA; compound concentrations: 100 nM and 1000 nM (sheet 'Samples'), CATDS: 6.9468579457902302E-2) read?
Answer: 735 nM

Question: And the potency estimated from few doses (CDC42BPB; CATDS: 0.12045997656794601)?
Answer: 111 nM

Question: And the potency estimated from few doses (CDC42BPG; CATDS: 0.15429937992002599)?
Answer: 65 nM

Question: And the potency estimated from few doses (PKN1; CATDS: 6.0218156247889197E-2)?
Answer: 1750 nM

Question: What about the potency estimated from few doses (PRKACA; compound concentrations: 100 nM and 1000 nM (sheet 'Samples'), CATDS: 0.135293982303474) of the same molecule?
Answer: 85.3 nM

Question: And the potency estimated from few doses (PRKACB; compound concentrations: 100 nM and 1000 nM (sheet 'Samples'), CATDS: 0.11075307193468301)?
Answer: 137 nM

Question: And the potency estimated from few doses (PRKG1; CATDS: 7.6658344406139403E-2)?
Answer: 465 nM

Question: And the potency estimated from few doses (PRKX; CATDS: 6.23454867877557E-2)?
Answer: 1370 nM

Question: What about the potency estimated from few doses (ROCK1; compound concentrations: 100 nM and 1000 nM (sheet 'Samples'), CATDS: 0.22662167781686399) of the same molecule?
Answer: 33.3 nM

Question: What about the potency estimated from few doses (ROCK2; CATDS: 0.23262842536730999) of the same molecule?
Answer: 31.9 nM

Question: Which results are given for NCCC(NC(=O)c1cc(Br)c(-c2ccnc3[nH]ccc23)s1)c1ccccc1.NCCC(NC(=O)c1cc(Br)c(-c2ccnc3[nH]ccc23)s1)c1ccccc1.O=C(O)C(F)(F)F.O=C(O)C(F)(F)F (stereo not drawn) [GSK1307810A]?
Answer: potency estimated from few doses (CDC42BPA; compound concentrations: 100 nM and 1000 nM (sheet 'Samples'), CATDS: 7.0311293069570804E-2): 227 nM; potency estimated from few doses (CDC42BPB; CATDS: 0.16933732506395899): 30.4 nM; potency estimated from few doses (CDC42BPG; CATDS: 0.24390813090815999): 17.2 nM; potency estimated from few doses (LATS1; compound concentrations: 100 nM and 1000 nM (sheet 'Samples'), CATDS: 4.6540265787969097E-2): 1110 nM; potency estimated from few doses (PKN1; CATDS: 4.7667379026866498E-2): 988 nM; potency estimated from few doses (PKN2; compound concentrations: 100 nM and 1000 nM (sheet 'Samples'), CATDS: 4.4394319464929097E-2): 1410 nM; potency estimated from few doses (PRKACA; compound concentrations: 100 nM and 1000 nM (sheet 'Samples'), CATDS: 0.118024991958308): 60.2 nM; potency estimated from few doses (PRKACB; compound concentrations: 100 nM and 1000 nM (sheet 'Samples'), CATDS: 8.0327411283578495E-2): 153 nM; potency estimated from few doses (PRKCA): 2070 nM; potency estimated from few doses (PRKCD): 1330 nM; potency estimated from few doses (PRKG1; CATDS: 6.8591269035778196E-2): 245 nM; potency estimated from few doses (PRKX; CATDS: 6.1188840569936599E-2): 360 nM; potency estimated from few doses (ROCK1; compound concentrations: 100 nM and 1000 nM (sheet 'Samples'), CATDS: 0.14218227493934099): 41.6 nM; potency estimated from few doses (ROCK2; CATDS: 0.152164814838194): 36.7 nM; potency estimated from few doses (TP53RK): 2050 nM

Question: Which potency estimated from few doses (CDC42BPA; [1]) does the source give for COc1ccc(C[C@@H](CN)NC(=O)c2cc(Br)c(-c3ccnc4[nH]ccc34)s2)cc1.COc1ccc(C[C@@H](CN)NC(=O)c2cc(Br)c(-c3ccnc4[nH]ccc34)s2)cc1.Cl.Cl [GSK1389063A] here?
Answer: 757 nM

Question: And the potency estimated from few doses (CDKL5)?
Answer: 1370 nM

Question: What about the potency estimated from few doses (GRK6) of the same molecule?
Answer: 93 nM

Question: What about the potency estimated from few doses (LATS1; [1]) of the same molecule?
Answer: 287 nM

Question: And the potency estimated from few doses (PKN2; [1])?
Answer: 897 nM

Question: What about the potency estimated from few doses (PKN3) of the same molecule?
Answer: 921 nM

Question: And the potency estimated from few doses (PRKAA1)?
Answer: 1570 nM

Question: And the potency estimated from few doses (PRKACA; [1])?
Answer: 11.7 nM

Question: And the potency estimated from few doses (PRKACB; [1])?
Answer: 23.5 nM

Question: What about the potency estimated from few doses (PRKAG1) of the same molecule?
Answer: 976 nM

Question: And the potency estimated from few doses (PRKAG2)?
Answer: 863 nM

Question: What about the potency estimated from few doses (PRKX;PRKY) of the same molecule?
Answer: 127 nM

Question: What about the potency estimated from few doses (ROCK1; [1]) of the same molecule?
Answer: 17.9 nM

Question: What about the potency estimated from few doses (RPS6KA5) of the same molecule?
Answer: 899 nM
